The values that follow come from PubChem BioAssay.

Activity calls are given as the source filed them.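 How the source made its calls: active means mean duplicate potentiation above the buffer control mean plus 5 SD of buffer wells; inactive means the rest.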

For this experiment, the target named is Potassium voltage-gated channel subfamily KQT member 2 (Rattus norvegicus) (UniProt O88943). The experiment in a line: rat KCNQ2 channel potentiation, selectivity assay for KCNQ1 potentiator project, KCNQ2-CHO-K1 cells (AID 493009).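 Further: assay conditions were tuned for KCNQ1 rather than KCNQ2 modulators; signal is max minus min fluorescence divided by baseline after thallium stimulus.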 As to conditions: FluxOR thallium flux fluorescence, at 10 µM; active compounds read high, scaled: buffer 0, activator control 100.
Potassium voltage-gated channel subfamily KQT member 2 (Rattus norvegicus), sequence (O88943 whole entry, looked up): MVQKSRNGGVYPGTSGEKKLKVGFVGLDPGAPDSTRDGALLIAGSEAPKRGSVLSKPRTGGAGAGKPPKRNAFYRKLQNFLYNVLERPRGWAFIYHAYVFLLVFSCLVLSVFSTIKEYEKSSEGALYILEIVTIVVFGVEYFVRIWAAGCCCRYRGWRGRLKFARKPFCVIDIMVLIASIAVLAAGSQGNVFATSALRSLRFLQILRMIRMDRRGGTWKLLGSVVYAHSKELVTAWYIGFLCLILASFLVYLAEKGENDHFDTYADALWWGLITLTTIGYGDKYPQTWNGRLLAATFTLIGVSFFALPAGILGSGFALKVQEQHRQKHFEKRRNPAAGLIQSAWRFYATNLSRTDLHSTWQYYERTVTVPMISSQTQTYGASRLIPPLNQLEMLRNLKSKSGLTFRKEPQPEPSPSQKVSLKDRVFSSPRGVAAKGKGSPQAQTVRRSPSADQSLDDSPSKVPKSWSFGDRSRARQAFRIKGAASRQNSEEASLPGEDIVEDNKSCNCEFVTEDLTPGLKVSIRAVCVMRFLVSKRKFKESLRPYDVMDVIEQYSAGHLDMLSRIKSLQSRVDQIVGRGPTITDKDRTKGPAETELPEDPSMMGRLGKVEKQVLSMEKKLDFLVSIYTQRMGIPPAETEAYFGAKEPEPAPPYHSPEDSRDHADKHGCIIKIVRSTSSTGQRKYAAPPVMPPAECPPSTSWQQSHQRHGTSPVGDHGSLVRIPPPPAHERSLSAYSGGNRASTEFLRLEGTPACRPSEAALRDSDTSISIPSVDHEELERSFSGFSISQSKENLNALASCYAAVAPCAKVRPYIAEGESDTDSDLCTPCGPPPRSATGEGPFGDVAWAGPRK
Consider `O=C(COC(=O)CNC(=O)c1ccc(Cl)cc1Cl)Nc1cccc(S(=O)(=O)N2CCCC2)c1`, for which the result was inactive.
For `CCC(NC(=O)CCc1nnc(-c2cc(C)on2)o1)C12CC3CC(CC(C3)C1)C2` (stereo not given), the outcome was inactive.
Regarding `O=C(NC(=S)Nc1ccccc1)c1ccc(Br)o1`, the potentiation was 158% (active).
On the same count and under the same terms, as for `Fc1ccc(-c2csc(=S)[nH]2)cc1`, the figure is 398% (active).
`Cc1cc(C)cc(-n2ccnc2SCC(=O)Nc2nccs2)c1`: the outcome was inactive.
Turning to `CCOC(=O)C1=C(O)c2ccccc2C(=O)/C1=C\c1ccc(CC)cc1`, the potentiation is 156% (active).
As to `CNC(=S)N/N=C/c1cc(Br)cc(Br)c1O`, the outcome was inactive.
Take `Cc1cc(Br)ccc1OCC(=O)NNC(=O)c1cnccn1`: the result was inactive.
Still for that read-out and setting: as for `CCOC(=O)c1nnn(CC(=O)Nc2cc(Cl)ccc2C)c1C(=O)OCC`, the entry is “inactive”; as for `C1=Nc2ccccc2CN1c1ccccc1`, “inactive”.
On to `COc1cccc(N=Nc2ccc(O)c3ncccc23)c1`, for which the potentiation was 170% (active).
As for `Cc1ccccc1CC(=O)NC1CCN(Cc2ccccc2)CC1`, the outcome was inactive.
For the molecule `CC(=O)NC(C1C(=O)CC(C)(C)CC1=O)(C(F)(F)F)C(F)(F)F`, the result was inactive.
On the same count and under the same terms, as for `Cc1cc(C)nc(CCNC(=O)c2cc(COc3ccccc3)on2)n1`, the entry is “inactive”.
Take `CC(C)(C)c1ccc(Oc2ccc(N)cn2)cc1`: the potentiation was 282% (active).
For `O=[N+]([O-])c1cc(C(F)(F)F)ccc1Oc1cccnc1[N+](=O)[O-]`, the result was inactive.
As to `N=C1S/C(=C\c2ccco2)C(=O)N1c1nccs1`, the potentiation is 186% (active).
As to `COc1ccc(Cl)cc1NC(=O)/C=C\C(=O)O`, the outcome was inactive.
`C[C@@H](NC(=O)OC(C)(C)C)c1nnc(S(=O)(=O)Cc2ccccc2)o1`: the potentiation is 158% (active).
The same measure, in the same setting: as for `Cc1sc2nc(CN3CCOCC3)[nH]c(=S)c2c1C`, the figure is 292% (active).
With `C/C(=N\NC(=O)c1cc2ccccc2cc1O)c1ccc(C)o1`, the potentiation is 264% (active).
With `Cc1nc(NC(=S)NC(=O)c2cccs2)ccc1Br`, the outcome was inactive.
On the same count and under the same terms, as for `CCOc1ccc(S(=O)(=O)Nc2cc(OC)ccc2OC)cc1`, the entry is “inactive”; as for `Cn1c(SCc2ccc(C#N)cc2Cl)nc2ccccc21`, “inactive”.
The same measure, in the same setting: as for `Cc1ccc(CN2CCN(/N=C/C(Br)=C\c3ccccc3)CC2)cc1`, the entry is “inactive”.
Turning to `CCOc1ccc(NC(=O)CN(C)C(=O)C2CCN(c3ncnc4sc(C)c(C)c34)CC2)cc1OCC`, the outcome was inactive.
In the case of `O=c1c(O)c(-c2cccs2)oc2ccc(Cl)cc12`, the potentiation was 553% (active).
Same read-out and setting: as for `COc1ccc(C(=O)CC(=O)C(=O)Nc2ccccc2C(F)(F)F)cc1`, the figure is 147% (active).
The same measure, in the same setting: as for `O=C(NN=C1c2ccccc2-c2ccccc21)c1cccc(Br)c1`, the figure is 154% (active).
Same read-out and setting: as for `O=C(NC(=S)NC1CCCc2ccccc21)c1ccco1` (stereo not given), the figure is 272% (active); as for `COC(=O)COc1ccc(-c2ccccc2)cc1C=O`, 216% (active).
Consider `CC(=O)c1c(C)[nH]c(C(=O)Nc2cccc(C(F)(F)F)c2)c1C`, for which the result was inactive.
On the same count and under the same terms, as for `CSc1nccc(-c2nn(-c3ccc(C)cc3)ccc2=O)n1`, the entry is “inactive”.
In the case of `COc1ccc2nc(N=Nc3ccc(O)c4ccccc34)sc2c1`, the potentiation was 188% (active).
Same read-out and setting: as for `S=c1[nH]c(-c2ccccc2)cn1/N=C/c1cccc2ccccc12`, the figure is 184% (active).
On to `O=C(C1CCN(Cc2ccccc2)CC1)N1CCN(C/C=C/c2ccccc2)CC1`, for which the outcome was inactive.
On to `C=CCn1c(=S)[nH]c2nc3c(cc2c1=O)CCCC3`, for which the potentiation is 152% (active).
With `COc1ccc(-c2nnc(Nc3nc4c(OC)cccc4s3)o2)cc1`, the potentiation is 392% (active).
`Cc1nc(NCCc2cnc[nH]2)c2oc3ccccc3c2n1`: the outcome was inactive.
Consider `Cc1ccc(C)c(NC(=S)NNC(=O)c2csc3c2CCC(C)C3)c1` (stereo not given), for which the potentiation was 322% (active).
